This test concerns P. falciparum stage V gametocytes. Further details: BacTiter-Glo ATP luminescence viability of purified stage V gametocytes in 384-well plates, per cent inhibition versus DMSO. Conditions: 48 h, 5 µM; inhibitor.

Here are results for 39 molecules from publication PMC4552634, “A New Set of Chemical Starting Points with Plasmodium falciparum Transmission-Blocking Potential for Antimalarial Drug Discovery” (PLoS ONE, 2015).

Screen size: about 13,000 compounds; about 3,200 (25%) showed an effect of 50% or more. This is one part of the list.

As for `O=C(Cn1c(CCc2cccc(F)c2F)cc(=O)c2cccnc21)N(CCCn1ccnc1)Cc1ccc(-c2ccc(C(F)(F)F)cc2)cc1` [TCMDC-141469], the “% Inhibition” value is given as 1.607%.
For the molecule `Cc1cc(NCCCOc2ccc(Cl)cc2)nc(NCc2ccccc2)n1` [TCMDC-137548], the “% Inhibition” value is given as -22.71%.
In the case of `O=C(Nc1ccc(OC2CCN(Cc3ccsc3)CC2)c(Cl)c1)c1cccs1` [TCMDC-133740] it was -2.262%; in that of `CN1CCN(c2ccc(Nc3ncc(C#N)c(Nc4ccccc4C(N)=O)n3)cc2)CC1` [TCMDC-134116], -62.53%.
Next, `COc1cc2c(cc1C(F)(F)F)N(C(=O)Nc1cc(OC(F)(F)F)cc(-c3cccnc3)c1)CC2` [TCMDC-139046]: -1.066%; `CCCCCCn1c(Sc2ccc(C#N)c([N+](=O)[O-])c2)nnc1-c1ccc(Cl)cc1` [TCMDC-135599]: 28.19%; `O=C(Cc1c[nH]cn1)Nc1cccc(-c2ccc(-c3nc4cc(F)ccc4[nH]3)s2)c1` [TCMDC-136953]: 5.637%.
Next, `COc1ccc(S(=O)(=O)NC2CCN(CCCOc3ccnc4cc(Cl)ccc34)C2)cc1OC` (stereo not drawn) [TCMDC-136146]: -25.22%.
Turning to `Cc1cccc(C)c1N1CCN(C2CCC(NC(=O)/C=C/c3ccccc3)CC2)CC1` (stereo not drawn) [TCMDC-132881], the “% Inhibition” value was found to be -29.57%.
Next, `COc1ccc(C(=O)Nc2ccc3nc(N4CCCCC4)cc(C)c3c2)cc1[N+](=O)[O-]` [TCMDC-125448]: -8.807%; `Cc1cnc(NC(=O)c2cn(-c3ccccc3)nc2-c2cccs2)s1` [TCMDC-124433]: 10.72%.
Next, `Cc1cc(N[C@@H](Cc2ccccc2)C(=O)NCCc2ccccc2)nc(NCCc2ccc(F)cc2)n1` [TCMDC-134867]: 49.67%; `COc1ccc(OCC(=O)Nc2nc(-c3ccc(OC)cc3)c(C)s2)cc1` [TCMDC-124330]: 22.09%; `CC[C@H]1CN2CC[C@H]1C[C@H]2[C@H](O)c1cc(/C=C/c2ccc(F)cc2)nc2ccc(OC)cc12` [TCMDC-141367]: 91.47%.
In the case of `CC(Cc1ccc(OCCOc2ccccc2)cc1)NCC(O)c1cccc(C(F)(F)F)c1` (stereo not drawn) [TCMDC-131510] it was 16.36%.
Regarding `CS(=O)(=O)c1cc2c(Nc3ccc(N4CCOCC4)cc3)c(C(N)=O)cnc2cc1Br.Cl` [TCMDC-135826], the “% Inhibition” value worked out at 40.37%.
Next, `CN1CCN(Cc2cc3cc(NC(=O)/C=C/c4cccc(Cl)c4)ccc3s2)CC1` [TCMDC-135630]: -63.97%; `Cc1nnsc1C(=O)Nc1ccc(-c2cccc(-c3nc4ccc(C(F)(F)F)cc4[nH]3)c2)cc1` [TCMDC-137085]: 34.28%.
As to `CC(C)(C)c1cc(Cn2ccnc2)cc(C(C)(C)C)c1O` [TCMDC-131317], the “% Inhibition” value was -23.04%.
Consider `Cc1ccc(Nc2nc(C)cc(Nc3cccc(C#N)c3)n2)cc1` [TCMDC-133460], for which the “% Inhibition” value was found to be 4.468%.
As to `CC(C)(C)SC1SC(SC(C)(C)C)C(OC(=O)c2ccccc2)C(OC(=O)c2ccccc2)C1OC(=O)c1ccccc1` (stereo not drawn) [TCMDC-131948], the “% Inhibition” value was -26.61%.
In the case of `CCCN(CCC)CCCN(CCCN(CCC)CCC)c1cc(C)nc(Nc2ccc3cc(Br)ccc3c2)n1` [TCMDC-138006] it was 102.3%; in that of `[O-][S+]1c2ccccc2Sc2ccccc21` [TCMDC-124300], -7.237%.
As for `CC(C)Oc1ccccc1-c1csc(C(=O)NCC2CCN(Cc3ccc(C(C)(C)C)cc3)C2)c1` (stereo not drawn) [TCMDC-134512], the “% Inhibition” value is on record as 5.537%.
In the case of `CN(C)c1cccc2c1nc(-c1ccco1)n2CCNCc1ccccc1` [TCMDC-133484] it was 72.16%; in that of `Cc1cccc2[nH]c(-c3ccc(-c4ccc(NC(=O)Nc5cccc(C#N)c5)cc4)cc3)nc12` [TCMDC-133196], -20.21%.
Next, `Cc1cccc2[nH]c(-c3ccc(-c4ccc(CN5CCCC(N)C5)cc4)cc3)nc12` (stereo not drawn) [TCMDC-133863]: 93.4%.
`Cc1cc(N[C@@H](Cc2ccccc2)C(=O)NC2CCCC2)nc(NCCc2ccc(F)cc2)n1` [TCMDC-134784]: the “% Inhibition” value is reported as 110%.
Next, `O=C(CC(=O)C(F)(F)F)c1ccccc1[N+](=O)[O-]` [TCMDC-125884]: 22.33%; `Cc1cccc2[nH]c(-c3cccc(-c4cccc(NC(=O)CN5CCN(C)CC5)c4)c3)nc12` [TCMDC-136982]: 18.86%; `CCC1N=C(N)N=C(N)N1OCCCOc1c(Cl)cc(Cl)cc1Cl` (stereo not drawn) [TCMDC-131697]: 23.8%.
Next, `Cc1cc(NC2CCCC2)nc(Nc2ccc(F)cc2)n1` [TCMDC-133472]: 46.74%.
In the case of `COc1ccc(C2CC(c3cccs3)=NN2C(=O)c2ccco2)cc1OC` (stereo not drawn) [TCMDC-123796] it was 12.69%; in that of `COc1ccc(-n2cc(CNCCCn3ccnc3)c(-c3cccc(F)c3)n2)cc1` [TCMDC-124651], 46.38%.
As for `NC(N)=NN=Cc1c2ccccc2c(Cl)c2c(Cl)cccc12` [TCMDC-137898], the “% Inhibition” value worked out at 83.04%.
In the case of `COc1ccc(S(=O)(=O)NC2CCN(c3ccnc4cc(Cl)ccc34)C2)cc1` (stereo not drawn) [TCMDC-133649] it was 9.561%; in that of `O=C(NCCCCCN1CCC(c2c[nH]c3ccccc23)CC1)c1ccc(-c2ccccc2)nc1` [TCMDC-139157], -73.03%; in that of `Cn1nc(-c2ccc(CNC3CCc4ccccc43)cc2)c2cnc(NCCCN3CCCC3)nc21` (stereo not drawn) [TCMDC-135036], 65.55%.
In the case of `O=C(Nc1ccccc1)N(Cc1ccc(-c2ccc(CNC3CCCC3)cc2)cc1)C1CCN(Cc2ccccc2)CC1` [TCMDC-140602] it was 100.4%.
